Reference: PubChem BioAssay (NCATS)
Results filed as inconclusive are left out. Calls of active or inactive are those of the source. Unless noted, the call rests on the fitted dose curve; in most records, active means well fitted curve in the direction sought with a large enough effect; inconclusive means small, poorly fitted or top-dose-only effect, or another doubt; inactive means no such curve, though single readings can be large; an effect the other way counts as inactive or inconclusive.

Key:
[1] = qHTS to identify inhibitors of the type 1 interferon - major histocompatibility complex class I in skeletal muscle: primary screen against the NCATS Pharmaceutical Collection (AID 1347407);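 further: luminescence of HiBiT knocked into endogenous HLA-B as interferon-induced MHC class I level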
Method in brief: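 Cells were seeded with 4 ng/ml IFN-beta, incubated 1 h, then dosed with compounds over eight 1:5 steps up to 46 uM final. After 24 h at 37 C, HiBiT lytic reagent was added and luminescence read after 10 min lysis in the dark.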

[2] = target: Protein phosphatase 1D (Homo sapiens) (UniProt O15297); assay: RapidFire Mass Spectrometry qHTS Assay for Modulators of WT P53-Induced Phosphatase 1 (WIP1) (AID 1347424);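 further: amount of dephosphorylated VEPPL-S-QETFS peptide product formed by WIP1; series mostly up to about 63 µM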
Chain of Protein phosphatase 1D (Homo sapiens) (O15297 whole entry, looked up): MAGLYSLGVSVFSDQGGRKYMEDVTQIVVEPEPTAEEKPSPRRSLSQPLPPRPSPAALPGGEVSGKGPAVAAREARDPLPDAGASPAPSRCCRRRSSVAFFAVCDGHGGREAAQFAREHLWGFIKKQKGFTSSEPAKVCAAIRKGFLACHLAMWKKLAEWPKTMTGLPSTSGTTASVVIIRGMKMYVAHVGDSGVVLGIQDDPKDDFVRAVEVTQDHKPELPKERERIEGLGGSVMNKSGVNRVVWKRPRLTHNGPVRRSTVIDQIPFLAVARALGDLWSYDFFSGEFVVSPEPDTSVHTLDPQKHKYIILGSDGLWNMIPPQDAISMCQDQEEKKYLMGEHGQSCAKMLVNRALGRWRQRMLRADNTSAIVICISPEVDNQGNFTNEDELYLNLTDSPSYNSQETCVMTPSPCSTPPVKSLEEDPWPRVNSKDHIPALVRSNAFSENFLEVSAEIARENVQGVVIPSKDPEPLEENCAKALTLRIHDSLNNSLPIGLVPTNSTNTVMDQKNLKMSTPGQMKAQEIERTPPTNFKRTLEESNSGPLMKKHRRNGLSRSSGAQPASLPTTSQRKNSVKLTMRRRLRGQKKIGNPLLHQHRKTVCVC
Method in brief: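 10 nM WIP1 + cpd, 1 h RT; + 2 uM VEPPL-pS-QETFS, 5 min RT; stop 0.5% formic acid; labelled product standard 1 uM; RapidFire MS. Buffer 50 mM Tris pH 7.5, 30 mM MgCl2, 1 mM TCEP.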

[3] = target: Protein phosphatase 1D (Homo sapiens) (UniProt O15297); assay: Rhodamine-PBP qHTS Assay for Modulators of WT P53-Induced Phosphatase 1 (WIP1) (AID 1347425)
Method in brief: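 The read-out is the change in Rhodamine-PBP fluorescence (f1 - f0, ex 525/em 598 nm) as Pi is released, read each minute for 11 min. Final reaction: 5 nM WIP1, 10 uM phosphopeptide VEPPL-pS-QETFS, 10 uM Rh-PBP, 50 mM Tris-HCl pH 7.5, 30 mM MgCl2. Compound was preincubated with enzyme for 1 hour at room temperature.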

[4] = Primary qHTS for inhibitors of SARS-S pseudo-typed particle cell entry (AID 1479145; calls by dose curve; further: nearly all actives have a fitted effect of over 45% in size)
[5] = Primary qHTS for Huh7 cytotoxicity: counterscreen for inhibitors of MERS-S pseudotyped particle cell entry (AID 1479147; calls by dose curve)
[6] = Primary qHTS for inhibitors of MERS-S pseudo-typed particle cell entry (AID 1479149; calls by dose curve; further: nearly all actives have a fitted effect of over 60% in size)
[7] = Primary qHTS for Vero E6 cytotoxicity: counterscreen for inhibitors of SARS-S pseudo-typed particle cell entry (AID 1479150; calls by dose curve)
[8] = target: Calcium and integrin-binding protein 1 (Homo sapiens) (UniProt Q99828); assay: Primary qHTS for Identification of Calcium Integrin Binding Protein 1 (CIB1) Competitor (AID 1508620);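 further: GST tagged CIB1 binding a fluorescein labelled alphaIIb integrin peptide tracer; top concentration of the series differs between compounds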
Chain of Calcium and integrin-binding protein 1 (Homo sapiens) (Q99828 whole entry, looked up): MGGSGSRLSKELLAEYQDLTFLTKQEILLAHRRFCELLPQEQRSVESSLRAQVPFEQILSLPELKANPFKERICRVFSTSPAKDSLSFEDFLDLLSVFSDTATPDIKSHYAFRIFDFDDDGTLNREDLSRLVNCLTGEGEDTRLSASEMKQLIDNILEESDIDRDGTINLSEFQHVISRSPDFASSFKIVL
Method in brief: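 CIB1-GST (1 uM final) and compound incubated 15 min at room temperature before adding FITC-alphaIIb peptide tracer (100 nM final). Competition for binding read by fluorescence polarization (ex 480, em 540) after another 15 min at room temperature.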

[9] = Primary qHTS for inhibitors of La Crosse Virus (LACV) - induced cell death in SH-SY5Y cells (AID 1508616);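 further: top concentration of the series differs between compounds; higher means more rescue of cells from virus-induced death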
Method in brief: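 Readout was luminescence from ATPLite 1step added after a 6-day LACV infection (0.01 MOI) of SH-SY5Y cells that had received pin-transferred compound 24 hr after seeding.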

[10] = qHTS to identify inhibitors of the type 1 interferon - major histocompatibility complex class I in skeletal muscle: primary screen against the NCATS LOPAC collection (AID 1347405);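 further: lytic HiBiT luminescence reporting HLA-B protein level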
Method in brief: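 Cells: C25cl48 human myoblasts, HiBiT-tagged HLA-B*08:01, stimulated with IFN-beta 4.0 ng/ml. Compounds are titrated 1:4.3 over 7 points from 46 uM final and incubated 24 hrs; endogenous MHC class I is quantified by HiBiT lytic luminescence.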

[11] = qHTS for inhibitors of adenylyl cyclases using a fission yeast platform: a pilot screen against the NCATS LOPAC library (AID 1347410)
Method in brief: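 Growth medium went into the plates first, then compounds were pinned (final up to 57 µM), then CHP2027 yeast were added. Plates were incubated overnight (18 h) at 30C in the dark, and GFP was measured by laser scanning cytometry.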

[12] = Validation qHTS assay for inhibitors of Activation Induced Cytidine Deaminase (AID): UDG Counterscreen signal (AID 1347427)
Method in brief: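 Counterscreen read of UDG activity (2 U/mL, 4/3x) in the FRET deamination format with AID (1 uM, 4/3x), DJC20/DJC23 substrates (250 nM, 4x), 4 h at room temperature. NaOH stop, fluorescence at 560 ex/665 em.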

[13] = target: Single-stranded DNA cytosine deaminase (Homo sapiens) (UniProt Q9GZX7); assay: Validation qHTS assay for inhibitors of Activation Induced Cytidine Deaminase (AID): AID signal (AID 1347429)
Chain of Single-stranded DNA cytosine deaminase (Homo sapiens) (Q9GZX7 whole entry, looked up): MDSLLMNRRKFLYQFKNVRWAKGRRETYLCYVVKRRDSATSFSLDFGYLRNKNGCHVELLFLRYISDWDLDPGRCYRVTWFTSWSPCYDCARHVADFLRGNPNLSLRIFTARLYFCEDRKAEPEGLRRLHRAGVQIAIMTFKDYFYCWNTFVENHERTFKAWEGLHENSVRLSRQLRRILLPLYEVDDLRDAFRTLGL
Method in brief: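 In this coupled qHTS, AID deaminates a FRET-labelled ssDNA substrate in the presence of UDG over 4 hr at room temperature. Compounds span up to 114 uM final.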

[14] = target: Calcium and integrin-binding protein 1 (Homo sapiens) (UniProt Q99828); assay: Validation qHTS for Identification of Calcium Integrin Binding protein 1 (CIB1) Competitor (AID 1508618)
Method in brief: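 CIB1-GST (1 uM final) incubated 15 min at room temperature with compounds (up to 114 uM), then FITC-labelled alphaIIb peptide (100 nM) added. FP read (Ex 480/Em 540) after 15 min, pH 7.4 buffer containing 5 mM CaCl2.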

[15] = target: Calcium and integrin-binding protein 1 (Homo sapiens) (UniProt Q99828); assay: Confirmatory qHTS for Identification of Calcium Integrin Binding Protein 1 (CIB1) Competitor (AID 1508617); further: nearly all actives have a fitted effect of over 65% in size
Method in brief: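 Compounds at up to 114 uM final met 1 uM GST-tagged CIB1 for 15 min at room temperature (HEPES pH 7.4, 5 mM CaCl2). FITC-labelled alphaIIb peptide, 100 nM, added; polarization read after 15 min more.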

Measured: Potency

CCC(=O)O[C@@H]1C=C2CCC3C(CCC4(C)C3CC[C@@H]4OC(=O)CC)C2CC1 (stereo not given in full)
inactive: [1] | [2] | [3] | [4] | [5] | [6] | [7] | [8]

Cc1ccc(Cl)c(O)c1
inactive: [1] | [2] | [3] | [9] | [8]

NC(=NCCC[C@H](N)C(=O)O)N[N+](=O)[O-]
inactive: [10] | [11] | [12] | [13] | [14]

COC(C)(C)CCCC(C)C/C=C/C(C)=C/C(=O)OC(C)C (stereo not given)
inactive: [1] | [2] | [3] | [9] | [8]

c1ccc(C2(c3ccccc3)CC2C2=NCCN2)cc1 (stereo not given)
inactive: [10] | [12] | [13] | [5] | [6] | [7]

O=C(O)COc1ccccc1
inactive: [1] | [2] | [3] | [4] | [5] | [6] | [7] | [9] | [8]

C=CCN1CC[C@]23CCCCC2[C@H]1Cc1ccc(O)cc13 (stereo not given in full)
inactive: [10] | [11] | [12] | [13] | [14]

c1ccc2sc(C3(N4CCCCC4)CCCCC3)cc2c1
inactive: [10] | [11] | [12] | [13] | [14]

Cc1cc(O)ccc1Cl
inactive: [1] | [2] | [3] | [4] | [5] | [6] | [7] | [8]

O=C(O)C(Cl)Cl
inactive: [1] | [2] | [3] | [9] | [8]

CC(C)Oc1cccc(NC(=O)c2ccccc2C(F)(F)F)c1
inactive: [1] | [2] | [3] | [9] | [15]

COC(=O)c1cncn1C(C)c1ccccc1 (stereo not given)
inactive: [1] | [2] | [3] | [4] | [5] | [6] | [7] | [9] | [8]
